Shown are actives, neighbours in structure and some others; about 5.4% of the full set was active somewhere.
ALR inh: blocks human ALR sulfhydryl oxidase activity; 290,000 compounds, 3.8% hits; purified ALR, DTT oxidation, H2O2 HRP-luminol luminescence; P55789; inhibition, % (concentration not given with the values); AID 485317;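 active = mean replicate inhibition above about 79%, with every replicate also reaching it, limit read from the data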
CSC inhib: cancer stem cell inhibition | cancer stem cell-like cells viability, luminescence | 300,000 compounds, 1.1% hits | inhibition, % at 7.5 µM | AID 2717; in the data active = inhibition above about 75%; tested in HMLE shEcad cells
Calb FLC: C. albicans growth modulation with fluconazole | C. albicans CaCi-2 (fluconazole-resistant clinical isolate) + fluconazole, Alamar Blue growth, 48 h | growth inhibition, % (concentration not given with the values) | 300,000 compounds, 0.57% hits;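 active = growth inhibition above about 58% in most replicates, limit read from the data, passing the limit was not always enough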;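 also: all wells also contain fluconazole at 8 µg/ml as a sub-toxic cotreatment; 0% = median of DMSO wells and 100% = median of geldanamycin control wells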
PP5 inh: blocks human protein phosphatase 5 activity; P53041; purified PP5c, OMFP substrate fluorescence; inhibition, % at 6.7 µM; 320,000 compounds, 0.18% hits; AID 1987;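 active = inhibition above the campaign's mean inhibition across all tested compounds plus 3 SD, cut at about 9.5% in these data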;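 also: 0% = DMSO only and 100% = 100 µM cantharidin control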
Target sequence (P53041 whole entry, looked up): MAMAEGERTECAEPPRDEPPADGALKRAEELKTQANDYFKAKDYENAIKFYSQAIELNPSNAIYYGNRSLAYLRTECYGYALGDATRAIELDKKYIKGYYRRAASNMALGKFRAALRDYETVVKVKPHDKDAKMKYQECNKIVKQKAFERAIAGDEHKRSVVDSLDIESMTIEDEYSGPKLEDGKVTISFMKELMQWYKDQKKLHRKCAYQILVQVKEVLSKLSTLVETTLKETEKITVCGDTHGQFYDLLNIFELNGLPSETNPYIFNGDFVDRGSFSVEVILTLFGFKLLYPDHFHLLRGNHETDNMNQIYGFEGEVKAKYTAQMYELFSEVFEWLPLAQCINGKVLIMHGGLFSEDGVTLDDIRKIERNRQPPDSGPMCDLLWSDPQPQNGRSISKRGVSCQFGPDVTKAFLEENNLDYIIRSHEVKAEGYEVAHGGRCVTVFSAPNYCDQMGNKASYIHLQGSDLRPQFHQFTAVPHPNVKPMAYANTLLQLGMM
PP1 inh: PP1-alpha (human) inhibition in PP5 counter-screen. P62136. purified PP1alpha, OMFP fluorescence. inhibition, % at 6.7 µM. 320,000 compounds, 0.9% hits. AID 2235;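 active = inhibition above the mean inhibition of all tested compounds plus 3 SD, computed separately for each screening campaign, cut at about 15% in these data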
Active calls of the source: *; . = no result shown.

SMILES | ALR inh | CSC inhib | Calb FLC | PP5 inh | PP1 inh
CC(=O)Nc1ccc(S(=O)(=O)N2CCN(c3cc(C)nc4ccccc34)CC2)cc1 | -3 | -1 | 2 | 1 | -3
COc1cccc(-c2ccc(SCc3ccccn3)nn2)c1 | -3 | 7 | -1 | 3 | -2
CC1CN(c2nc(-c3ccc(Br)cc3)nnc2-c2ccccc2)CC(C)N1 (stereo not given) | 97* | 36 | 1 | 1 | 0
COc1ccc([C@H]2/C=C\CN(Cc3ccc(N(C)C)cc3)[C@@H](C)C(=O)N2Cc2ccc(F)cc2)cc1 | 98* | 16 | -15 | 1 | -1
CCOC(=O)c1sc(NC(=O)C(OC(C)=O)c2ccccc2)nc1C (stereo not given) | 46 | -1 | 0 | -2 | -1
COc1ccc(NC(=O)CSc2c3c(nc4ccccc24)CCC3)c(OC)c1 | 98* | 3 | 5 | 4 | -2
Cc1ccc(S(=O)(=O)NC2(C(F)(F)F)NC(=O)N(Cc3ccccc3)C2=O)cc1 (stereo not given) | 16 | -7 | 4 | 1 | -1
CCn1c(CS(=O)Cc2ccc(Cl)cc2Cl)nnc1SCc1c(Cl)cccc1Cl (stereo not given) | 99* | 0 | 3 | -1 | -1
COc1cccc(N2C(=O)C3CCCN3C2c2ccc(N(C)C)cc2)c1 (stereo not given) | 95* | 7 | -1 | -3 | -3
CNC(=O)c1c(NC(=O)c2ccc(N3C(=O)CCC3=O)cc2)sc2c1CCCC2 | 97* | -21 | -24 | 4 | 3
COc1ccc(C(=O)Oc2ccc(/C=N/NC(=O)c3ccccc3OC)cc2[N+](=O)[O-])cc1 | . | 5 | 0 | 3 | 4
CCOc1cc(/C=N/NC(=O)CCn2nnc3ccccc32)ccc1O | 100* | 14 | -2 | -1 | -2
Fc1cccc(CO/N=C/c2c(-c3ccccc3)nc3ccc(Cl)cn23)c1 | -7 | . | 4 | 0 | -2
COc1ccc(NC2CCCN(C(=O)CN3CCOC3=O)C2)cc1 (stereo not given) | 98* | 0 | -1 | 2 | -4
O=C(/C(=C/c1ccc(Cl)cc1)c1nc2ccccc2[nH]1)c1cccs1 | 3 | 93* | 35 | 5 | 12
COc1cc(/C=N/NC(=O)CCc2c(C)n[nH]c2C)ccc1O | 99* | -7 | 15 | 1 | 3
O=[N+]([O-])c1cccnc1N1CCC(c2cc(-c3ccc(Cl)cc3Cl)n[nH]2)CC1 | -12 | 106* | -9 | 5 | 8
Nc1ccccc1NC1=CC(=O)CC(c2ccccc2)C1 (stereo not given) | 48 | -10 | -2 | 0 | -1
COc1ccc(OC)c(/C(C)=N/Nc2ccc(C(=O)O)cc2)c1 | 99* | 1 | 6 | 5 | -6
Cc1cc(=O)oc2cc(O[C@@H]3O[C@H](CO)[C@H](O)[C@H](O)[C@H]3O)ccc12 | -1 | 13 | . | 1 | 0
Cc1ccccc1NC(=S)Nc1ccc2[nH]c(=O)[nH]c2c1 | 88* | -7 | 8 | 0 | 0
O=C(O)CCc1ccc(-c2cccs2)n1NC(=O)c1ccc(Cl)cc1 | 98* | 1 | 2 | 0 | 0
O=C(N/N=C\c1cc(Br)ccc1O)c1ccc(S(=O)(=O)N2CCCCC2)cc1 | -5 | 104* | -17 | 0 | 7
O=C(CCN1CCOCC1)N1CCCC(Nc2ccc(F)cc2)C1 (stereo not given) | 55 | -2 | 3 | 2 | -4
COc1ccc(CC(=O)Nc2cccc3ncccc23)cc1OC | -10 | -6 | -5 | -2 | -6
SMILES | ALR inh | CSC inhib | Calb FLC | PP5 inh | PP1 inh
Cc1cc(NC(=O)CCNS(=O)(=O)c2cc(Br)cnc2N)ccc1Br | -1 | 56 | 2 | 4 | 0
CCN(CC)c1c([N+](=O)[O-])c(=O)n(CC)c2ccccc12 | -5 | 9 | 0 | 2 | -1
CCC(=O)NC(c1ccc(C)cc1)c1ccc2cccnc2c1O (stereo not given) | -5 | -2 | 0 | 0 | 1
O=C(/C=C/c1ccc(O)c(O)c1)NC(=O)c1ccccc1O | 96* | 0 | -9 | 1 | -3
COc1ccc2[nH]c(=O)c(CN(C3CCCCC3)C(c3nnnn3Cc3ccco3)C(C)C)cc2c1 (stereo not given) | . | 6 | -2 | 6 | 20*
Cc1oc(-c2ccc(Cl)cc2)nc1CSCC(=O)NC1CCN(Cc2ccccc2)CC1 | 98* | -4 | 5 | 1 | -3
COc1cccc(-c2nc(CS(=O)(=O)CC(=O)Nc3ccccc3Br)c(C)o2)c1 | 94* | -1 | -15 | 3 | 1
CN(CC(=O)Nc1cccc(F)c1)C(=O)c1cn(-c2ccccc2)nc1-c1cccs1 | . | 11 | -19 | 3 | 2
Nc1c(C(=O)c2ccccc2)sc2c1c(=O)[nH]c(=O)n2-c1ccccc1 | -1 | . | -15 | -2 | 1
COc1cc(/C=N/NC(=O)Nc2ccccc2)ccc1OC(C)=O | -2 | -3 | 7 | 0 | -4

Assay outcomes as filed in PubChem BioAssay.
